Test results as given in PMC7862700, “An all-to-all approach to the identification of sequence-specific readers for epigenetic DNA modifications on cytosine”.

Columns and labels:
Assay in all cases: DAPPL (digital affinity profiling via proximity ligation, sequencing); 10 mM Tris-HCl pH 7.5, 50 mM NaCl, 1 mM DTT, 4% glycerol, room temperature, 30 min; GST-TFs on glutathione beads, 16-mer random dsDNA library, 0.1% formaldehyde crosslink after washing; high values mean tight binding
[1] = target: T1, FLI1 (Homo sapiens, UniProt Q01543 1-452); details: protein: recombinant; tags: N-terminal GST; dsDNA, one strand shown
T1 sequence: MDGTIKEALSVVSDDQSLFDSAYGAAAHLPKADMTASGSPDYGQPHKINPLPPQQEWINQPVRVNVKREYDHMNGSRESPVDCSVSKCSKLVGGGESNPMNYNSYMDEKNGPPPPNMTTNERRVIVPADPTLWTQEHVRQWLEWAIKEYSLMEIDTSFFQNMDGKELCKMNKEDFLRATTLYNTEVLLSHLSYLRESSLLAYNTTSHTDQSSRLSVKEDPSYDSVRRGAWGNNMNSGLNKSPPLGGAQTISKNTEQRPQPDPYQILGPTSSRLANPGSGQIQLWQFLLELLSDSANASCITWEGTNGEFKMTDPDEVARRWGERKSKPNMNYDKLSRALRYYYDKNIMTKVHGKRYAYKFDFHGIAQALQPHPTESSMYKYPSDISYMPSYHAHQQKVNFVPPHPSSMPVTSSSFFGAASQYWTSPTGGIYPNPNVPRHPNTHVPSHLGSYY
How it was run: (§1)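 Each value of binding signal is a hexamer's read frequency for a factor divided by the same hexamer's frequency in the tag-only sample. Barcoded, bead-captured GST fusions of human transcription factors made in yeast were pooled with that sample and incubated with 200 nmole of a random double-stranded 16-mer DNA library in Tris/NaCl/DTT/glycerol buffer at room temperature for 30 min. Washing, 0.1% formaldehyde crosslinking, proximity ligation, PCR and Illumina NextSeq500 sequencing followed.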

[2] = target: T2, ELK1 (Homo sapiens, UniProt P19419 1-428); details: protein: recombinant; tags: N-terminal GST; dsDNA, one strand shown
T2 sequence: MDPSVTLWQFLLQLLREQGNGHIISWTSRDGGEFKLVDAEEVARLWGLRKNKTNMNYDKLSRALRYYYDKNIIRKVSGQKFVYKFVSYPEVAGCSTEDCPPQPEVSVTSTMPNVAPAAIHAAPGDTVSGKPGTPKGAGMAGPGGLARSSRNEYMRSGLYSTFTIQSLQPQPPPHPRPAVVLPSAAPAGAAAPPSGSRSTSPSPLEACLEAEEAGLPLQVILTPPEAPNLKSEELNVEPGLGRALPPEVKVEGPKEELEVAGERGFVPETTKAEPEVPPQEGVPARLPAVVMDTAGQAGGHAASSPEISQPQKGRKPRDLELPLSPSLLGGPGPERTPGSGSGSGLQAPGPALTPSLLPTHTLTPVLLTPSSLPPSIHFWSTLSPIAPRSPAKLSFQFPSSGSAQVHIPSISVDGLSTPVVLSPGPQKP
How it was run: as §1

[3] = target: T3, GABPA (Homo sapiens, UniProt Q06546 1-454); details: protein: recombinant; tags: N-terminal GST; dsDNA, one strand shown
T3 sequence: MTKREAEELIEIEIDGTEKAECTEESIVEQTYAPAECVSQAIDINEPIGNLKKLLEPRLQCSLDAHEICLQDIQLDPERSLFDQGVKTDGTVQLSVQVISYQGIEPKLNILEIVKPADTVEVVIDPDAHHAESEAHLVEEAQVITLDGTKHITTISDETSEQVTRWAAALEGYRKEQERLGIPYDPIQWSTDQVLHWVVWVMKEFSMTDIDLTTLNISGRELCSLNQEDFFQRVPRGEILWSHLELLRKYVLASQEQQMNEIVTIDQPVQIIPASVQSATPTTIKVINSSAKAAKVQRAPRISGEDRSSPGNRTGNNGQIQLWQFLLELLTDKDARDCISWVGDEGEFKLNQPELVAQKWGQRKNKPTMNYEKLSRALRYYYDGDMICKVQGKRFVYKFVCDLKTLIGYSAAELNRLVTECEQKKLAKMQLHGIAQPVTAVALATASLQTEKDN
How it was run: as §1

[4] = target: T4, ERG (Homo sapiens, UniProt P11308 1-479); details: protein: recombinant; tags: N-terminal GST; dsDNA, one strand shown
T4 sequence: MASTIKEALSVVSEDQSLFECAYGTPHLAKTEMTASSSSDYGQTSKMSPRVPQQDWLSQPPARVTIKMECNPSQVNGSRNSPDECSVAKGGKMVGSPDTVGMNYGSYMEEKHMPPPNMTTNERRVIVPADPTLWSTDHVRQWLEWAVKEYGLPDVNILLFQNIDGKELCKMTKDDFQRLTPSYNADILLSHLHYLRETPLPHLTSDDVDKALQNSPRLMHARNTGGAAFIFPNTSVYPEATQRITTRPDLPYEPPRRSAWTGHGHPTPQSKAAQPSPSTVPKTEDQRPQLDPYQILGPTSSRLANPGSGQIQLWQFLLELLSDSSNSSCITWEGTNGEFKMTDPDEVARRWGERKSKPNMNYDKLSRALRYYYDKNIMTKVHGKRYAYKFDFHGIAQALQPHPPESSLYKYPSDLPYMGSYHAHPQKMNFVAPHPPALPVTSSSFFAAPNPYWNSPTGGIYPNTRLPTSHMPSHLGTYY
How it was run: as §1

[5] = target: ELF1 (Homo sapiens, UniProt P32519 1-619); details: protein: recombinant; tags: N-terminal GST; dsDNA, one strand shown
How it was run: as §1

[6] = target: T5, EHF (Homo sapiens, UniProt Q9NZC4 1-300); details: protein: recombinant; tags: N-terminal GST; dsDNA, one strand shown
T5 sequence: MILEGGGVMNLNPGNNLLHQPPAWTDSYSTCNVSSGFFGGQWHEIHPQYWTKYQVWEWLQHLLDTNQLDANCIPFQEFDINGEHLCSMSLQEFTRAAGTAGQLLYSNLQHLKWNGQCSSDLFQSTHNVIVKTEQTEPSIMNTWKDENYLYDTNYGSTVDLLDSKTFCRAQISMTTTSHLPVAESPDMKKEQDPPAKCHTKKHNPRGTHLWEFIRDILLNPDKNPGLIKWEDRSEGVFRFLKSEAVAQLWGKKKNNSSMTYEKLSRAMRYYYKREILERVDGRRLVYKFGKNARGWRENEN
How it was run: as §1

[7] = target: SPI1 (Homo sapiens, UniProt P17947 1-270); details: protein: recombinant; tags: N-terminal GST; dsDNA, one strand shown
How it was run: as §1

[8] = target: SPIB (Homo sapiens, UniProt Q01892 1-262); details: protein: recombinant; tags: N-terminal GST; dsDNA, one strand shown
How it was run: as §1

[9] = target: T6, ELK3 (Homo sapiens, UniProt P41970 1-407); details: protein: recombinant; tags: N-terminal GST; dsDNA, one strand shown
T6 sequence: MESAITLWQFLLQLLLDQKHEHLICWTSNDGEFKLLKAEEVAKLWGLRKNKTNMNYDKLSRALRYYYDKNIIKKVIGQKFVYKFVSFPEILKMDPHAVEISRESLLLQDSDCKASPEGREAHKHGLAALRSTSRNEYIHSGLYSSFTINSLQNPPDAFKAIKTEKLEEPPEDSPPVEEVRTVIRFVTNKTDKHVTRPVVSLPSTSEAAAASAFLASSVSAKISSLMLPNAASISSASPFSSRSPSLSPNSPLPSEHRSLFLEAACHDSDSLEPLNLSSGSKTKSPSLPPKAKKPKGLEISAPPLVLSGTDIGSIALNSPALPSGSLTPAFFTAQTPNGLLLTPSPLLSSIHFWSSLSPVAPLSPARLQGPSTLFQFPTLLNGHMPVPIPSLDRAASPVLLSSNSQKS
How it was run: as §1

[10] = target: T7, FEV (Homo sapiens, UniProt Q99581 1-238); details: protein: recombinant; tags: N-terminal GST; dsDNA, one strand shown
T7 sequence: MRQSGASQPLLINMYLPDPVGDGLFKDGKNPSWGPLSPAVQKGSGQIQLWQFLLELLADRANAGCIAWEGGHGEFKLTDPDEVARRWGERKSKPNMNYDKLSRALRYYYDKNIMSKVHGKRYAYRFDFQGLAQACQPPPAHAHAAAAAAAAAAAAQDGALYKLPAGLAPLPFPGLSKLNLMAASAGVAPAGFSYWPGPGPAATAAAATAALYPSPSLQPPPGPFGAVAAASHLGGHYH
How it was run: as §1

[11] = target: ETV5 (Homo sapiens, UniProt P41161 1-510); details: protein: recombinant; tags: N-terminal GST; dsDNA, one strand shown
How it was run: as §1

[12] = target: HSF1 (Homo sapiens, UniProt Q00613 1-529); details: protein: recombinant; tags: N-terminal GST; chain copies: 3; dsDNA, one strand shown
How it was run: as §1

[13] = target: T8, SPIC (Homo sapiens, UniProt Q8N5J4 1-248); details: protein: recombinant; tags: N-terminal GST; dsDNA, one strand shown
T8 sequence: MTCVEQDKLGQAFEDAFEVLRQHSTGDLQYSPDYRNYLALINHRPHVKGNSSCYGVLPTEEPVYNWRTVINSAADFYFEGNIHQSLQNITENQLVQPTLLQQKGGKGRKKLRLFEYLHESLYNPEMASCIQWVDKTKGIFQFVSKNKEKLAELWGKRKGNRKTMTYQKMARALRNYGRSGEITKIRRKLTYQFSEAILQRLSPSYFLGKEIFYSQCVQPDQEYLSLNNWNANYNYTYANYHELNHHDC
How it was run: as §1

[14] = target: ELF4 (Homo sapiens, UniProt Q99607 1-663); details: protein: recombinant; tags: N-terminal GST; dsDNA, one strand shown
How it was run: as §1

[15] = target: T9, ELK4 (Homo sapiens, UniProt P28324-2 1-405); details: protein: recombinant; tags: N-terminal GST; dsDNA, one strand shown
T9 sequence: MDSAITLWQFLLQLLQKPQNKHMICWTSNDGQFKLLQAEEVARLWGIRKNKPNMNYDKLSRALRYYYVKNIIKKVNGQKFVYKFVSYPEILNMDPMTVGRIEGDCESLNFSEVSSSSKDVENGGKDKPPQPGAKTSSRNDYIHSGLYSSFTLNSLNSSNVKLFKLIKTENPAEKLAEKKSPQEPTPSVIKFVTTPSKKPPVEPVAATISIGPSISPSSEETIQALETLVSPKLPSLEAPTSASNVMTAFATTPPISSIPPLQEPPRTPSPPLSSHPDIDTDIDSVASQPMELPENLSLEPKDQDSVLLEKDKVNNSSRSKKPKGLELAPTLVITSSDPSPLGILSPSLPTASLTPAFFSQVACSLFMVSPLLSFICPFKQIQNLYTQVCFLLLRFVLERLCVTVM
How it was run: as §1

[16] = target: T10, ETV2 (Homo sapiens, UniProt O00321 1-342); details: protein: recombinant; tags: N-terminal GST; dsDNA, one strand shown
T10 sequence: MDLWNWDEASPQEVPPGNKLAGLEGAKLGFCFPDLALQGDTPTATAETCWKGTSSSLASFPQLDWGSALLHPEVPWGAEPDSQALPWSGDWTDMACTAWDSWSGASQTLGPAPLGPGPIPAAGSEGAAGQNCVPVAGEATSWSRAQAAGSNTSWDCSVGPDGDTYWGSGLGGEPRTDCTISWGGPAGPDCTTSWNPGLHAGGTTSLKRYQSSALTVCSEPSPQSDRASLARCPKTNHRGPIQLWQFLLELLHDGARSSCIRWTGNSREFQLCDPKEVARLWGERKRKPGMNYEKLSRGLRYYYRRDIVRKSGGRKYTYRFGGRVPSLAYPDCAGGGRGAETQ
How it was run: as §1

[17] = target: T11, ELF3 (Homo sapiens, UniProt P78545 1-371); details: protein: recombinant; tags: N-terminal GST; dsDNA, one strand shown
T11 sequence: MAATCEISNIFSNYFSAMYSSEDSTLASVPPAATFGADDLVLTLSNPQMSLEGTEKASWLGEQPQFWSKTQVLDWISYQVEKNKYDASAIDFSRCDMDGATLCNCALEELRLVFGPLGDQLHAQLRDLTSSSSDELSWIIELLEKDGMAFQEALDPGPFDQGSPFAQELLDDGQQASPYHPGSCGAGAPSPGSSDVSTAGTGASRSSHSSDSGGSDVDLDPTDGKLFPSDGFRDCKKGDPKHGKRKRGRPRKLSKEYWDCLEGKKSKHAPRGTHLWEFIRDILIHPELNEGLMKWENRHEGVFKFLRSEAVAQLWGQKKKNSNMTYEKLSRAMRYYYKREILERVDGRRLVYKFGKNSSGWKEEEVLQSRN
How it was run: as §1

[18] = target: CRX (Homo sapiens, UniProt O43186 1-299); details: protein: recombinant; tags: N-terminal GST; dsDNA, one strand shown
How it was run: as §1

[19] = target: ETV1 (Homo sapiens, UniProt P50549 1-477); details: protein: recombinant; tags: N-terminal GST; dsDNA, one strand shown
How it was run: as §1

ELF1, sequence (P32519 whole entry): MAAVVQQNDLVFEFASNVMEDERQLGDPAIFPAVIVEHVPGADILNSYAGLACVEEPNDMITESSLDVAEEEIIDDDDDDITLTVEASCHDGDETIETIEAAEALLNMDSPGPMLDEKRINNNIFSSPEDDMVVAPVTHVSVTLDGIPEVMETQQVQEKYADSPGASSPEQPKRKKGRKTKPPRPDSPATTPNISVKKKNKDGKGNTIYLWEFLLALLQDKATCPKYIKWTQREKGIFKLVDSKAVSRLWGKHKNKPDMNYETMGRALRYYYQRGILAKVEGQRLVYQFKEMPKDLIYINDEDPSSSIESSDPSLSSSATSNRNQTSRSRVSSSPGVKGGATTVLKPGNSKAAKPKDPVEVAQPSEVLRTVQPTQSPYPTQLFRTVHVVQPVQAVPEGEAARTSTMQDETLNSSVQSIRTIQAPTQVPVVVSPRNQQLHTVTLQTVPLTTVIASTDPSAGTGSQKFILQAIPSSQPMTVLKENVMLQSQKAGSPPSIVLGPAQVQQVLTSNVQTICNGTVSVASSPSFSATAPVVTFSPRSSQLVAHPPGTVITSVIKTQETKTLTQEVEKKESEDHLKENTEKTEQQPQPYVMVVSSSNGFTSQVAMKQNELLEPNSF
CRX, sequence (O43186 whole entry): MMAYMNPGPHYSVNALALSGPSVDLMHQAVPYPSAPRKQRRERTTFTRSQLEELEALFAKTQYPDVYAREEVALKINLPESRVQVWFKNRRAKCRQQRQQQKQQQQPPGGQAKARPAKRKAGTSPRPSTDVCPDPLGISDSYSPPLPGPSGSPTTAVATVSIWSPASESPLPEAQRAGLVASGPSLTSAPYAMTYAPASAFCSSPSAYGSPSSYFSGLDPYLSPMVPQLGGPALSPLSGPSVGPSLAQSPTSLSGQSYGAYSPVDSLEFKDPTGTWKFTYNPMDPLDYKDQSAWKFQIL
ETV1, sequence (P50549 whole entry): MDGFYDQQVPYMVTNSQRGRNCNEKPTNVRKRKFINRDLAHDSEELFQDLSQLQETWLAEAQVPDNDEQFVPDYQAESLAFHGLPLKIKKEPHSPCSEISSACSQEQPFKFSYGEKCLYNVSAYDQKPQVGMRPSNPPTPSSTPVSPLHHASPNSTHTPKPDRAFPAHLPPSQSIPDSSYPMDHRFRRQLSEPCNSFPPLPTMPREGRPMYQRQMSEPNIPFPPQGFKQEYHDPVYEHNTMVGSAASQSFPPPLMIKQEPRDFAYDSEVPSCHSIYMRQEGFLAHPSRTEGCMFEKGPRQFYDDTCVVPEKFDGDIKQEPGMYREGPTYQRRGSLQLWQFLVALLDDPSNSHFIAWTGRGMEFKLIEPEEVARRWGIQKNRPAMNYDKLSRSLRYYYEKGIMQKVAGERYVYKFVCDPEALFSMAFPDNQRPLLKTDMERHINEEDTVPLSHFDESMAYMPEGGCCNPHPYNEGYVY
ETV5, sequence (P41161 whole entry): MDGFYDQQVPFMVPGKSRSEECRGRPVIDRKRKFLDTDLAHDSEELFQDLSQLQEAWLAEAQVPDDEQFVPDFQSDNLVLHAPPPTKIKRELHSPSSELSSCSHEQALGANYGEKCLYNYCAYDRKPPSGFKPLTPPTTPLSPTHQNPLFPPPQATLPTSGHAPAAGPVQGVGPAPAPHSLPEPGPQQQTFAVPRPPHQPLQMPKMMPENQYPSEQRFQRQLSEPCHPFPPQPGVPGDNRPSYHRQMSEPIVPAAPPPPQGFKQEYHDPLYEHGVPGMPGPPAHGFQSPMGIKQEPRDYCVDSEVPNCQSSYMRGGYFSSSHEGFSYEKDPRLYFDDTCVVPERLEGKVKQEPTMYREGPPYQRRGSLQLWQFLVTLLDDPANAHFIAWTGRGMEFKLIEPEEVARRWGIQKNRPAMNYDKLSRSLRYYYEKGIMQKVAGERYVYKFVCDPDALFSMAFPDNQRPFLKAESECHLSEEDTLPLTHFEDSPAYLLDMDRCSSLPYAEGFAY
HSF1, sequence (Q00613 whole entry): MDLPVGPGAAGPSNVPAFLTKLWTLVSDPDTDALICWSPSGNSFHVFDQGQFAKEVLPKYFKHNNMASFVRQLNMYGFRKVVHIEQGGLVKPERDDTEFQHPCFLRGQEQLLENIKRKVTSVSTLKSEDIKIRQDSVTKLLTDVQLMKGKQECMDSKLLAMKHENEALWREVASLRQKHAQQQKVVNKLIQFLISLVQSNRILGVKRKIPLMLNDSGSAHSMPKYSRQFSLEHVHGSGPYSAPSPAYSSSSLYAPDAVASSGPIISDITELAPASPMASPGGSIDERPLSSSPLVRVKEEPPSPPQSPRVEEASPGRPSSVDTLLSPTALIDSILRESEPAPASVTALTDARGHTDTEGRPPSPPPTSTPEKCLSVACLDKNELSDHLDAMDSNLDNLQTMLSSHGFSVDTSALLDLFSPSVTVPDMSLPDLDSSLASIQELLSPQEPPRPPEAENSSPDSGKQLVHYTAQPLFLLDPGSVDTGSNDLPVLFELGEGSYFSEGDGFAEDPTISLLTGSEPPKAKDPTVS
ELF4, sequence (Q99607 whole entry): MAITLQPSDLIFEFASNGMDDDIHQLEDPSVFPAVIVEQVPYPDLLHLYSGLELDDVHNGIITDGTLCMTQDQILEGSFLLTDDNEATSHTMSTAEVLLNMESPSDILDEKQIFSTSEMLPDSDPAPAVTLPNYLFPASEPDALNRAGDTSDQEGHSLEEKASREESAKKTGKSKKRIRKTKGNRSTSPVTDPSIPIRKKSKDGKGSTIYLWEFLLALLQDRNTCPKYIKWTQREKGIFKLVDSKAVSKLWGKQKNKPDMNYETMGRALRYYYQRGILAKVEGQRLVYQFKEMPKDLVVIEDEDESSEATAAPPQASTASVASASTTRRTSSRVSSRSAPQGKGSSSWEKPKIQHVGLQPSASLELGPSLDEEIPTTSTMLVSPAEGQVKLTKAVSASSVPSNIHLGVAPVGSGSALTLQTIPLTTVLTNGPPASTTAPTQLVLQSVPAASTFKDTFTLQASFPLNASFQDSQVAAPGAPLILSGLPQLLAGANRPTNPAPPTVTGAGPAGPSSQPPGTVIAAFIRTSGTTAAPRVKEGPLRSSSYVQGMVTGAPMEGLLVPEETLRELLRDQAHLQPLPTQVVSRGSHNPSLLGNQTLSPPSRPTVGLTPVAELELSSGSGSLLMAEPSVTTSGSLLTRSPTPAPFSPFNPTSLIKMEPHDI
SPIB, sequence (Q01892 whole entry): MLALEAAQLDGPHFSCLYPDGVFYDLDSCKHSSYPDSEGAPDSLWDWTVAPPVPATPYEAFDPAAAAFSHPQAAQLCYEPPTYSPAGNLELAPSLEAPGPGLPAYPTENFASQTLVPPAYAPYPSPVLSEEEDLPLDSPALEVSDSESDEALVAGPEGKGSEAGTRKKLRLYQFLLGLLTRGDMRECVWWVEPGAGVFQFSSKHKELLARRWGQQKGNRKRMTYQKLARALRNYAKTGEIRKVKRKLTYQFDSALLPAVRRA

GACTTT
binding signal [1]: 1.04 fold enrichment (6-mer frequency, TF over GST control)
binding signal [2]: 1.18 fold enrichment (6-mer frequency, TF over GST control)
binding signal [3]: 1.17 fold enrichment (6-mer frequency, TF over GST control)
binding signal [4]: 1.16 fold enrichment (6-mer frequency, TF over GST control)
binding signal [5]: 1.12 fold enrichment (6-mer frequency, TF over GST control)
binding signal [6]: 1.07 fold enrichment (6-mer frequency, TF over GST control)
binding signal [7]: 1.23 fold enrichment (6-mer frequency, TF over GST control)
binding signal [8]: 1.12 fold enrichment (6-mer frequency, TF over GST control)
binding signal [9]: 1.12 fold enrichment (6-mer frequency, TF over GST control)
binding signal [10]: 1.14 fold enrichment (6-mer frequency, TF over GST control)
binding signal [11]: 1.22 fold enrichment (6-mer frequency, TF over GST control)
binding signal [12]: 1.4 fold enrichment (6-mer frequency, TF over GST control)
binding signal [13]: 1.21 fold enrichment (6-mer frequency, TF over GST control)
binding signal [14]: 1.22 fold enrichment (6-mer frequency, TF over GST control)
binding signal [15]: 1.17 fold enrichment (6-mer frequency, TF over GST control)
binding signal [16]: 1.1 fold enrichment (6-mer frequency, TF over GST control)
binding signal [17]: 1.1 fold enrichment (6-mer frequency, TF over GST control)
binding signal [18]: 1.37 fold enrichment (6-mer frequency, TF over GST control)
binding signal [19]: 1.24 fold enrichment (6-mer frequency, TF over GST control)
